# Experimental data from PubChem BioAssay AID2023 (NMMLSC, 2009).
# Out of some 320,000 compounds screened, about 1,100 (0.34%) were called active. The sample holds actives, similar compounds and a random draw of the others, so the mix is not that of the screen.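 The calls were made as follows: active = GFP response vs DMSO above a set limit, about the screen mean plus 3 SD (cut at about 150% in these data); inconclusive = under 70 cell events counted for the yeast strain; inactive = the rest.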
# Assay: TOR pathway LAP4-GFP level changes – S. cerevisiae, multiplex flow cytometry, MLPCN library, primary screen (AID 2023)
# Conditions: 3 h, at 10 µM, stronger effect = higher value, median GFP as percent of DMSO wells
row,SMILES,GFP response vs DMSO
1,CC(C)=NN1C(=O)c2ccccc2NC1(C)C,103% (inactive)
2,COc1cccc(CCNC(=O)COc2cccc3c2OC(C)(C)C3)c1,113% (inactive)
3,O=C(CCC(=O)OCc1cccc(C(=O)Oc2ccccc2)c1)Nc1cccc2ccccc12,104% (inactive)
4,O=Cc1c(NCCCN2CCCC2=O)c2ccccc2[nH]c1=O,100% (inactive)
5,O=c1[nH]c(CSc2ccccc2)nc2c1oc1ccccc12,107% (inactive)
6,Cc1ccc2nc(C)cc(N/N=C/c3ccc(F)cc3)c2c1,103% (inactive)
7,CC(C(=O)Nc1ccccc1-c1ccccc1)N1CCOCC1 (configuration not stated),100% (inactive)
8,Cc1ccc(NC(=O)Cn2c(=O)n(CCC(=O)NC3CCN(Cc4ccccc4)CC3)c(=O)c3ccccc32)cc1,94.3% (inactive)
9,Cc1ccc(S(=O)(=O)N(C)C)cc1NC(=O)c1ccc(-n2cncn2)c([N+](=O)[O-])c1,98% (inactive)
10,Cc1ccc2nc(SC(C)C(=O)NCc3ccco3)[nH]c2c1 (configuration not stated),111% (inactive)
11,CC(=O)NCCC(=O)Nc1cc(S(=O)(=O)N2CCCCC2)ccc1Oc1cccc(C)c1,87.1% (inactive)
12,CC[C@@H](C)[C@@H]1CN([C@@H](C)CN2CCC[C@H]2CN2C(N)=NC[C@H]2C(C)C)C(=N)N1CCc1ccc(Cl)c(Cl)c1,102% (inactive)
13,O=C(Nc1cccnc1)c1ccc(Cl)c([N+](=O)[O-])c1,119% (inactive)
14,O=C(NC1CCCCC1)c1ccc(-c2ccc(Cl)cc2)o1,118% (inactive)
15,CC1C=CCC2C(=O)N(c3cccc(C(=O)N4CCCCCC4)c3)C(=O)C12 (configuration not stated),97.9% (inactive)
16,O=C(Cc1ccccc1)NC(=S)Nc1ccc(N2CCCCC2)cc1,111% (inactive)
17,Cc1c(O)c(C)c2c(c1O)C(=O)C[C@@H](c1ccccc1)O2,99.7% (inactive)
18,CC(NC(=O)C1CCCN(S(=O)(=O)c2ccc(-n3cnnn3)cc2)C1)c1ccc(F)cc1 (configuration not stated),83.4% (inactive)
19,CCOc1ccc(/C=N/NC(N)=S)cc1,109% (inactive)
20,COc1ccc(O[C@H]2C=C[C@@H](c3ccccc3)O[C@@H]2CO/N=C/C[C@@H]2C=C[C@H](OC(C)=O)[C@@H](COC(C)=O)O2)cc1,111% (inactive)
21,Cc1onc(-c2c(F)cccc2Cl)c1C(=O)OCC(=O)N1C(C)CCCC1C (configuration not stated),107% (inactive)
22,O=c1[nH]c(CN2CCOCC2)nc2cc(Cl)ccc12,92.7% (inactive)
23,COc1ccc(C(=O)NC(=S)NNC(=O)CCc2ccccc2)cc1,195% (active)
24,CCCc1ccc(OCC(=O)NNC(=S)NC(=O)c2ccco2)cc1,182% (active)

row,SMILES,GFP response vs DMSO
1,CCCc1[nH]nc2c1C(c1ccc(Br)s1)C(C#N)=C(N)O2 (configuration not stated),152% (active)
2,O=C1C=CC(=O)N1c1ccc(N2CCCCC2)cc1,179% (active)
3,COC(=O)c1cn(CC(=O)NCc2cccs2)c2ccccc12,95% (inactive)
4,O=C(c1ccc(N2CCOCC2)c([N+](=O)[O-])c1)N1CCN(c2ccccc2F)CC1,96% (inactive)
5,COc1ccc(C)cc1N(CC(=O)NC(C)c1ccccc1)S(C)(=O)=O (configuration not stated),80.6% (inactive)
6,CN(c1ccccc1)c1ccc(/C=c2\s/c(=C(/C#N)C(=O)C(C)(C)C)n(Cc3ccco3)c2=O)cc1,377% (active)
7,O=c1[nH]c(CCl)nc2cc(-c3ccc(Cl)cc3)sc12,163% (active)
8,CCn1c(SCC(=O)Nc2ccc(OC)c(OC)c2)nnc1-c1c[nH]c2ccccc12,98.2% (inactive)
9,O=C(Nc1cc(-c2ccccc2)nn1-c1ccccc1F)c1ccc([N+](=O)[O-])cc1,134% (inactive)
10,CCc1noc(C)c1C(=O)Nc1nc(-c2ccccc2)cs1,115% (inactive)
11,CCCCNc1c(-c2cccc(Sc3ccc(OC)cc3)c2)nc2ccccn12,151% (active)
12,NC(=O)Cc1nc2scc(-c3ccc(Cl)cc3)c2c(=O)[nH]1,95.5% (inactive)
13,CCCC(=O)Nc1ncnc2c1ncn2[C@@H]1O[C@@H]2OP(=O)(O)OC[C@H]2[C@H]1OC(=O)CCC,103% (inactive)
14,CCn1c(=O)c([N+](=O)[O-])c(NCc2ccc3c(c2)OCO3)c2ccccc21,101% (inactive)
15,Cc1ccc2nsnc2c1NC(=O)c1ccccc1[N+](=O)[O-],93.2% (inactive)
16,Cc1ccccc1OCCC(=O)OCC(=O)NCCc1ccc(S(N)(=O)=O)cc1,91.6% (inactive)
17,O=C(COC(=O)c1ccccc1Br)Nc1nnc(-c2ccccc2)o1,115% (inactive)
18,COc1ccc(C2(c3ccc(OC)cc3)NC(=O)N(CC(=O)Nc3cc(C)on3)C2=O)cc1,92.2% (inactive)
19,C[C@H](NC(=O)C1CC(=O)N(c2ccc3c(c2)OCO3)C1)C(=O)NCc1ccco1 (some centres not stated),94% (inactive)
20,C#CCOCCOCCOCCNc1nc(N2CCN(C(=O)CCCCCCCCCCNC(=O)[C@H](CCCCN)n3cc(C)nn3)CC2)nc(N2CCN(C(=O)CCCCCCCCCCNC(=O)[C@H](CO)n3cc(CCCSC)nn3)CC2)n1,155% (active)
21,Cc1[nH][nH]c(=O)c1C(c1ccc(-c2ccc(Cl)cc2)o1)c1c(C)[nH][nH]c1=O,184% (active)
22,COc1cc(OC)cc(/C(N)=N/O)c1,114% (inactive)
23,Cn1c(SCC(=O)Nc2cccc(NC(=O)c3cccs3)c2)nnc1-c1ccncc1,94.8% (inactive)
